# 3CLpro inhibitor = SARS-CoV 3CLpro protease inhibition; P0C6X7; recombinant SARS-CoV 3CLpro, quenched FRET peptide cleavage; inhibition, % at 6 µM; actives 0.14% (n = 290,000); AID 1706; in the data active = inhibition above about 12%
# Mtb bLac sens = beta-lactam sensitization of Mtb H37Rv; M. tuberculosis H37Rv growth with meropenem, percent inhibition; inhibition, % at 25 µM; actives 0.27% (n = 330,000); AID 434955; call rule not given here;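 note: growth measured after seven days incubation then overnight dye step; 0% = bacteria only wells and 100% = bacteria with antibiotic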
# RN4220 kill = S. aureus RN4220 growth inhibition; inhibition, % (concentration not given with the values); actives 0.33% (n = 330,000); OD600, 16 h; in the data active = inhibition above about 85%;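 note: plate controls were untreated cells for no effect and reference antibiotic for full effect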
# CCHF vOTU inh-1 = blocks the CCHF virus ovarian tumor domain protease; CCHFV vOTU protease, Pep-AMC fluorescence; inhibition, % at 11.5 µM; actives 0.55% (n = 370,000); note: 0% = vehicle wells with enzyme and 100% = no enzyme wells
# ugtP null kill = kills S. aureus RN4220 lacking UgtP. AID 1259309. growth inhibition, % (concentration not given with the values). actives 0.54% (n = 330,000). S. aureus RN4220 ugtP deletion, OD600 growth, 16 h; in the data active = growth inhibition above about 68%;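 note: plate controls were untreated wells for no effect and antibiotic for full effect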
# MazF activator = MazEF (E. coli) toxin RNase activation; P0AE70; activation, % at 20 µM; actives 0.32% (n = 350,000); FAM/BHQ RNA-DNA oligo cleavage fluorescence, 5 h; in the data active = activation above about 50%
# Target sequence (P0AE70 whole entry, looked up): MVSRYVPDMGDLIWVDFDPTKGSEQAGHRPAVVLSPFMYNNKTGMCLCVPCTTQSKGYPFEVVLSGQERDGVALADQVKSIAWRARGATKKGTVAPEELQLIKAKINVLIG
# CCHF vOTU inh-2 = confirmation of CCHF virus vOTU protease inhibitors; actives 17% (n = 1,900); shares compounds with CCHF vOTU inh-1; Recombinant CCHFV vOTU, Pep-AMC fluorescence; inhibition, % at 11.5 µM
# An asterisk follows results filed as active; i = inactive; . = no result shown. Hits are enriched below; roughly 1.3% of the tested compounds scored in any of these assays. Cut-off read from the data, not from the text of the source, unless noted: active = inhibition above about 30%; inactive = the rest.
SMILES,3CLpro inhibitor,Mtb bLac sens,RN4220 kill,CCHF vOTU inh-1,ugtP null kill,MazF activator,CCHF vOTU inh-2
CC(C)(C)OC(=O)C(Cc1ccccc1)NC(=O)c1nc[nH]c1C(=O)NC(Cc1ccccc1)C(=O)OC(C)(C)C (configuration not stated),.,.,10,.,10,.,.
COc1cc(C(C)=NN2CCOCC2)cc(OC)c1OC,.,.,-1,.,7,.,.
Cc1ccc(/C=[N+](\[O-])c2ccc(N(C)C)cc2)c2nsnc12,-1,.,6,56*,10,20,-12
CN(C)c1ccc(NC(=O)COC(=O)c2cc(=O)c3ccccc3o2)cc1,7,-1,-4,35*,0,0,-15
O=C(CN1CCN(C(c2ccccc2)c2ccccc2)CC1)N1CCOCC1,-3,5,6,-14,10,-1,.
CCOC(=O)C(CNc1ccc(O)cc1)NC(=O)c1ccccc1 (configuration not stated),.,.,.,49*,.,.,0
O=C(CCN1CCN(c2ccccc2)CC1)NN=Cc1ccccc1O,.,.,16,.,4,.,.
COc1ccc(C2NC(=O)NC(C)=C2C(=O)OC2CCCCC2)cc1 (configuration not stated),.,.,.,42*,.,-1,-4
O=C(NN=Cc1ccc([N+](=O)[O-])o1)c1ccccc1-n1cccc1,.,.,33,.,30,.,.
COc1ccc(OC)c(-c2cc(C3CCN(c4cc(Cl)nc(N)n4)CC3)[nH]n2)c1,3,43,2,2,-10,-23,.
COc1cccc(C(=O)N2N=C(c3cccc(OC)c3)CC2(O)C(F)(F)F)c1 (configuration not stated),6,-5,32,-5,-2,-4,.
Cc1ccc(-c2csc(NC(=O)c3cccc([N+](=O)[O-])c3C(=O)O)n2)cc1,10,3,4,-9,4,1,.
CCOC(=O)C1=C(CNCCc2ccc(Cl)cc2)NC(=O)NC1c1cccc([N+](=O)[O-])c1 (configuration not stated),8,-8,2,16,14,-1,.
COC(=O)Nc1ccc(S(=O)(=O)N2CCC(C(=O)N3CCC(C)CC3)CC2)cc1,3,8,6,42*,5,-8,-19
C=CCC[C@@H](Cc1ccc(F)cc1)C(=O)OC[C@@H](Cc1c[nH]c2ccccc12)NC(=O)[C@H](CC=C)CC(=O)N(CCO)Cc1ccccc1,.,7,.,21,.,1,.
CCCCCCCCN1C(=O)[C@@H](CC(=O)NCCc2ccccc2OC)C[C@@]2(C(=O)OC)C1=C[C@H](C(C)C)O[C@@H]2C1CC1,.,.,.,35*,.,.,16
CC(=O)Oc1c(C)c(C)c2c(c1C)CC[C@@](C)(CCCC(C)CCCC(C)CCCC(C)C)O2 (some centres not stated),.,.,7,.,-1,.,.
O=C(CCc1nc2ccccc2[nH]c1=O)NN=Cc1ccccc1,.,.,4,.,2,.,.
CC(=NNC(=O)c1ccc(Cn2cc(Br)cn2)o1)c1cccc(NC(=O)C(C)(C)C)c1,.,.,8,.,-1,.,.
CCOC(=O)c1oc2c(c1C)/C(=N/O)CCC2,-1,-11,.,33*,.,-2,-7
CCCCn1c(NS(=O)(=O)c2ccc(C)cc2)c(C(=O)OCC)c2nc3ccccc3nc21,-3,7,.,95*,.,-3,-98
O=C(Cc1ccccc1)Nc1cc(Cl)ccc1Sc1ccccc1,-2,6,-2,30*,7,-10,-13
COc1ccc(S(=O)(=O)N2CCN(Cc3ccc(Cl)cc3)CC2)cc1,-1,12,0,33*,13,-8,0
CCN(CC)C(=O)c1cccc(-c2csc(C(O)c3ccc(F)c(F)c3)n2)c1 (configuration not stated),.,.,.,30*,.,.,8
CC(=NNC(=S)NC1CCCCC1)c1ccc(C)o1,.,.,9,.,-1,.,.
SMILES,3CLpro inhibitor,Mtb bLac sens,RN4220 kill,CCHF vOTU inh-1,ugtP null kill,MazF activator,CCHF vOTU inh-2
COc1ccc(/C=N/NC(=O)c2nn(-c3ccc(Cl)cc3)c(=O)c3c(N)scc23)cc1,-1,4,.,33*,.,11,39*
CCOc1ccc(NC2=C(OC)C(=O)c3ccccc3C2=O)cc1,2,71,16,62*,4,2,10
CC(=NN=C(N)SC1CC(=O)N(c2ccccc2)C1=O)c1cccs1 (configuration not stated),.,.,14,.,10,.,.
CC1CCC(NC(=O)C(NS(=O)(=O)c2cccc3nsnc23)C(C)C)CC1 (configuration not stated),-1,-6,4,31*,6,3,-11
CCc1ccc([C@@H]2CC(=O)[C@@H]3CN(S(=O)(=O)c4ccc(Cl)cc4)[C@H](c4ccc(C)cc4)C[C@@H]3N2S(=O)(=O)c2ccc(C)cc2)cc1,.,.,.,35*,.,.,-5
O=C1CN(N=Cc2ccc([N+](=O)[O-])o2)C(=O)N1,.,.,11,.,16,.,.
ON=CCc1[nH]c2ccccc2c1-c1ccccc1,.,.,2,.,11,.,.
O=C1C(=O)N(CCCn2ccnc2)C(c2ccc(Cl)cc2)/C1=C(\O)c1ccc2c(c1)OCCO2 (configuration not stated),-5,-5,-2,48*,-4,-6,-12
CC(=O)C(C(C)=O)C1(O)C(=O)c2ccccc2C1=O,8,8,1,101*,5,-3,-12
N#C/C(=C/c1ccc(-c2ccc([N+](=O)[O-])cc2)o1)C(=O)Nc1nc(-c2cccs2)cs1,.,.,4,26,-8,-2,.
COc1ccc(NC(=S)NNc2ccc(S(=O)(=O)Nc3ccccc3C(=O)O)cc2[N+](=O)[O-])cc1,10,-8,5,33*,3,-6,16
COc1ccc(C=NNC(=O)Cc2cccs2)cc1,.,.,4,.,9,.,.
CCN1C(=O)S/C(=C\c2ccc(N3CCOCC3)cc2C)C1=O,5,3,8,-2,-5,28,.
O=C(COC(=O)c1ccc([N+](=O)[O-])s1)NNC(=O)c1ccccc1,.,4,6,.,10,1,.
C[C@@]12C(=O)Nc3ccccc3C(=O)N1C1c3cc(Cl)ccc3OCC1C2c1ccccc1 (some centres not stated),.,.,-10,.,1,.,.
O=C1c2ccccc2-c2onc3ccc(NCc4ccco4)c1c23,1,22,-5,.,-23,i,.
COC1=C(Nc2ccc(OC)cc2)C(=O)c2ccccc2C1=O,-3,5,29,59*,8,-3,9
CNC(=S)N(C)N=C1C(=O)N(Cc2c(Cl)cccc2Cl)c2ccccc21,.,.,7,.,-4,.,.
CCOC(=O)C1=C(COC(=O)c2ccc([N+](=O)[O-])s2)NC(=O)NC1C (configuration not stated),.,15,15,100*,2,3,76*
CCN(C[C@H]1N[C@@](Cc2ccccc2)(C(=O)OC)[C@H]2C(=O)N(Cc3ccccc3)C(=O)[C@@H]12)S(=O)(=O)c1ccc(OC)cc1,.,-5,3,2,2,-5,.

# Screening data: PubChem, several laboratories
